Pf growth 96h: inhibits malaria parasite growth, 96 h; P. falciparum luciferase reporter growth, 96 h; Potency, µM (titrated, usually from 28.7 µM), inactives show at the top dose activity change, negative = inhibition, usual class: inhibitors; hit rate 6.9% among 320,000; also: potency is read from the fitted curve at half-maximal effect
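Erythrocytes infected with luciferase-expressing P. falciparum were dispensed at 2% hematocrit and 0.05% parasitemia (final), then incubated with compounds 96 hours at 37 C in 5% CO2. Luminescence after detection reagent addition reported growth.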
HCV inh: blocks hepatitis C virus | Potency, µM (series often up to 41.8 µM), without a hit: top-dose activity change, negative = inhibition, usual class: inhibitors | hit rate 3.4% among 340,000 | AID 651820 | Huh7.5.1 HCVcc-Cre infection, luciferase reporter, 44 h; also: potency is read from the fitted curve at half-maximal effect
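Cells seeded at 1,000/well and cultured 4 h, then compounds added followed by HCVcc-Cre virus (~0.5 moi). After 44 h further culture, luciferase substrate was added, plates held 15 min at room temperature, and luminescence read for 15 sec.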
HCMV inh: inhibitors of human cytomegalovirus; HFF cells, HCMV-luciferase reporter, 72 h; active compounds read low; activity change, negative = inhibition, % at 57.5 µM; hit rate 4.5% among 410,000; AID 1259415; in the data active = activity change below about -60%; inconclusive = no clear call, values can overlap the other calls; inactive = above about -39%
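After 16 h attachment at 37C, HFF cells received test compound and HCMV-luciferase (1 PFU/cell); reporter luminescence read 72 h later, data normalized against buffer-only and known inhibitor Salinomycin.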
Pf growth 48h: P. falciparum growth inhibition at 48 hours (one generation) | P. falciparum luciferase growth in erythrocytes, 48 h | Potency, µM (titrated, usually from 28.7 µM), for the others: top-dose activity change, negative = inhibition, most hits filed as inhibitors | hit rate 5.9% among 310,000 | AID 504832; also: potency is read from the fitted curve at half-maximal effect
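Parasite viability was followed by luminescence of a genomically integrated firefly luciferase. Cultures held 0.1% parasitemia at 2% hematocrit (final), incubated under 5% CO2 at 37 C.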
Starred values were filed as active, the others as inactive; u = inconclusive; x = no result shown; [ ] = another dose, or the depositor's remark. Most compounds without a hit are left out; they make up all but 13% or so of the library. Unless noted, calls follow the shape of the dose curve; as a rule, active = well fitted inhibition curve with a large enough effect; inconclusive = small, poorly fitted or top-dose-only effect, or another doubt; inactive = no such curve, though single readings can be large or run the other way. % is scaled to controls: 0 for no effect and ±100 for the full control effect.

SMILES | Pf growth 96h | HCV inh | HCMV inh | Pf growth 48h
Cc1ccc(SCc2nc(-c3ccc(C(=O)NCc4ccccc4Cl)cc3)oc2C)cc1 | x | x | -5.1 | x
O=C(Nc1ccnn1C1CCN(C/C=C/c2ccccc2)CC1)c1ccccc1Cl | 31.3% | x | 22.0 | u
Cc1cc(C)n(CC(=O)n2nc(C)cc2C)n1 | 10.4µM* | 7.7% | 6.7 | 7.7%
CC(C)(C)c1ccccc1NC(=O)c1cc(-c2ccncc2)nc2ccccc12 | x | 11.2µM* | 15.1 | x
CSc1ccc(CCNC(=O)Cn2c(C)c3cnn(-c4ccccc4)c(=O)c3c2C)cc1 | x | x | -19.0 | x
COc1cc(NC(=O)CCc2nnc3ccc(N4CCCCC4)nn23)cc(OC)c1OC | 10.4µM* | 17.1% | 12.4 | u
Cc1ccc(S(=O)(=O)N2CCN(CC(=O)N/N=C\c3ccc(Cl)c([N+](=O)[O-])c3)CC2)cc1 | -3.1% | 4.47µM* | u | -16.4%
COc1ccc(N2CCN(C(=O)CCn3cnc4onc(-c5ccc(F)cc5)c4c3=O)CC2)cc1 | x | x | -7.9 | x
COc1ccc(CN2CCN(Cc3cccc(OC)c3)C(CCO)C2)cc1 (configuration not stated) | 20.4% | 6.6% | -28.3 | -0.7%
Cc1nn(-c2ccccc2)c(N)c1N=Nc1ccc(Cl)cc1 | 165.6% | u | 64.2 | 168.8%
CCOC(=O)c1ccc(NC(=O)CN2C(=O)COc3ccc(Cl)cc32)cc1 | x | x | 3.4 | x
CCc1nn(CC(=O)NCCN(CC(C)C)CC(C)C)c(=O)c2cc3sc(C)cc3n12 | x | x | -11.2 | x
CCC1(c2ccccc2)NC(=O)N(CC(=O)N2CCc3ccccc32)C1=O (configuration not stated) | x | -2.0% | 59.1 | x
Cc1ccc(Cl)cc1NC(=O)N1CCC(CN2CCCCCC2)CC1 | x | x | -19.6 | x
C=CCOc1ccc(/C=N/O)cc1Cl | 3.29µM* | -12.3% | 47.1 | 39.6%
COc1ccc(CCNC(=O)c2nnn(-c3cc(C)cc(C)c3)c2N)cc1OC | 3.7µM* | u | -23.0 | u
CCn1c(SCC(=O)Nc2ccc(C(C)=O)cc2)nc2nc3c(cc2c1=O)COC(C)(C)C3 | 25.9% | -16.5% | 77.2 | 19.8%
COc1cnc(SC)nc1Nc1ccc(C#N)cc1 | 0.0% | 22.4µM* | -34.7 | u
CSc1nc2ccc3nc(NC(=O)C4COc5ccccc5O4)sc3c2s1 (configuration not stated) | u | -25.9% | -77.8* | -16.6%
CCOC(=O)c1c(C)c(C(=O)Nc2ccccc2)c(C)n1CC | 4.65µM* | -27.0% | -29.1 | u
COCCn1c(=NC(=O)c2ccc3c(c2)OCCO3)sc2cc(C(=O)OC)ccc21 | x | x | 67.2 | x
C[n+]1ccccc1N1CCN(c2ccccc2Cl)CC1 | u | 1.5% | -15.7 | 4.65µM*
Cc1nc2ccccc2n1CC(O)Cn1c2ccccc2c2ccccc21 (configuration not stated) | x | -5.4% | -19.6 | 11.7µM*
O=C(Nc1cccnc1)c1ccc(-c2ccccc2)cc1 | 36.8%[1.15 µM] | u | 1.2 | 116.7%
O=C(CN1C(=O)CSc2ccc(S(=O)(=O)N3CCCCC3)cc21)NCc1cccnc1 | 2.33µM* | 10.0% | 20.6 | u
SMILES | Pf growth 96h | HCV inh | HCMV inh | Pf growth 48h
c1ccc2c(c1)[IH]c1ccccc1-2 | x | 0.0282µM* | -99.9* | x
CCc1ccc(CNC(=O)C2CCN(c3nc4ccccc4nc3C(F)(F)F)CC2)cc1 | x | x | 30.5 | x
O=C(N/N=C/c1ccc(C(=O)O)cc1)C1=NNC(c2ccccc2)(c2ccccc2)C1 | u | 7.4% | -9.4 | u
C[C@H](CO)N1C[C@H](C)[C@H](CN(C)Cc2ccc(Oc3ccccc3)cc2)Oc2cc(Br)ccc2S1(=O)=O | x | x | -109.2* | x
COc1ccc(NC(=S)N(CCCN2CCC(C)CC2)Cc2cccs2)cc1 | 5.86µM* | u | 26.6 | 0.0%
CC(=O)c1cccc(CN2CCCC(C(=O)Nc3ccc(-c4ccco4)cc3)C2)c1 (configuration not stated) | -14.7% | -29.3% | u | 10.4µM*
COc1ccccc1CNC(=O)c1ccc(-c2ccccc2Cl)o1 | 10.4µM* | u | u | -25.5%
CCN(CC)C(=O)c1ccc(NS(=O)(=O)c2ccc3[nH]c(=O)[nH]c3c2)cc1 | 8.28µM* | x | -35.3 | 11.7µM*
Cc1ccc(C)c(Sc2ccc(NC(=O)CCl)cc2)c1 | u | u | 8.4 | u
Cn1c2ccccc2c(=O)c2c(=O)n(C3CCCCC3)c(-c3cccs3)nc21 | x | 10µM* | u | 6.57µM*
COC(=O)c1ccc(/C=C(\C#N)C(=O)NC(C)c2ccccc2)cc1 (configuration not stated) | u | 11.2µM* | -95.4* | u
CCCCCn1c(=O)[nH]c2cc(C(=O)NCc3ccc(F)cc3)ccc2c1=O | x | x | 3.6 | x
Cc1c(C(=O)N2CCN(C(c3ccccc3)c3ccccc3)CC2)oc2ccccc12 | 14.7µM* | u | -22.7 | 6.57µM*
O=C(NC1CCN(S(=O)(=O)c2ccccc2)CC1)c1cccc(F)c1 | u | -1.9% | 10.4 | 22.8%
COc1ccc(NC(=O)c2cc(=O)c3ccccc3o2)cc1Cl | -13.5% | 9.0% | -27.5 | u
Cc1nnc2c3ccccc3c(-c3ccccc3)nn12 | x | -2.1% | -66.4* | x
CCS(=O)(=O)C(=C1Nc2ccccc2N1)S(=O)(=O)CC | -9.6% | -13.8% | -97.7* | 10.4%
Cc1ccc(NC(=O)Nc2cccnc2)cc1NC(=O)Nc1cccnc1 | u | 11.2µM* | u | 9.28µM*
CCOC(=O)C1CCN(C(=O)c2cccc(N3C(=O)NC4CC3(C)Oc3ccc(C)cc34)c2)CC1 (configuration not stated) | u | -11.2% | -24.3 | u
COCc1cnc(C)nc1N | 9.8% | 3.8% | u | 14.1%
O=C(Nc1cc(C(F)(F)F)ccc1N1CCOCC1)c1ccc(Cl)nc1 | x | u | -9.5 | 9.28µM*
Cc1ccc(C)c(NC(=O)Nc2nnc(N(CC(C)C)CC(C)C)s2)c1 | x | x | -25.7 | x
O=C(NCc1cccs1)c1ccc(Cl)c(S(=O)(=O)N2CCCC2)c1 | u | -17.7% | -29.7 | 0.329µM*
Cc1ccc(-c2cc(C(=O)Nc3c(C)n(C)n(-c4ccccc4)c3=O)c3ccccc3n2)cc1 | x | 3.5% | -63.5* | x
CCCSc1nc2c([nH]c3ccccc32)c(=O)n1C | x | x | 63.6 | x
SMILES | Pf growth 96h | HCV inh | HCMV inh | Pf growth 48h
O=[N+]([O-])c1ccc(Oc2cccc(Br)c2)c2ccncc12 | x | u | 62.5 | 11.7µM*
COC(=O)c1c(NC(=O)c2ccccc2)sc2c1CC(C)(C)NC2(C)C | 50.1% | 7.7% | 30.4 | 48.6%
CCc1ccccc1NC(=O)C1CCN(C2=NS(=O)(=O)C(c3ccc(C)c(C)c3)=C2C)CC1 | x | x | -24.4 | x
CCOc1ccc(-c2cc(C(=O)N3CCN(C)CC3)c3ccccc3n2)cc1 | x | -12.1% | 106.8 | 153.6%
CC(=O)N1CCc2cc(Br)cc(S(=O)(=O)CCC(=O)NCc3ccc(F)cc3)c21 | x | x | -15.7 | x
O=C(Nc1ccc2c(c1)OCO2)c1ccc(Br)s1 | 8.28µM* | u | 129.5 | 188.7%
COc1cn(CC(=O)Nc2cc(C)cc(C)c2)c(CN2CCCCC2)cc1=O | x | x | -1.8 | x
CCOC(=O)c1c(S(=O)(=O)N2CCCC(C(=O)N3CCN(c4cc(C)ccc4C)CC3)C2)c(C)n(C)c1C (configuration not stated) | x | x | 15.8 | x
COc1cccc(C(=O)N2CCN(c3ccc(N4CCOCC4)nn3)CC2)c1 | u | -10.3% | -0.4 | -19.2%
CC(=O)Nc1ccc(NC(=O)C(C)OC(=O)/C=C/c2cn(-c3ccccc3)nc2-c2cccnc2)cc1 (configuration not stated) | -22.9% | u | -94.1* | -22.9%

Compound activity (PubChem)
